The list is not random: actives were taken first. Their share in the collection is about 2.8%.
Integrin act MD – qHTS for Activators of Integrin-Mediated Alleviation for Muscular Dystrophy; Potency, µM (doses to about 38.3 µM), hits mostly activators; actives 0.064% (n = 350,000); alpha7betagal myoblasts, beta-gal FDG fluorescence, 48 h; AID 624291, 2012; further: nearly all actives have a fitted effect of over 60% in size
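Alpha7betagal+/- myoblasts (passage 13) were plated 16-24 hr, then exposed to compounds (1:260 dilution of DMSO stock) for 48 hours at 37C. After MPER lysis, β-galactosidase reporter activity was read as FDG fluorescence (ex 480/em 540) after 30 minutes.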
MBNL1 CUG block – qHTS Assay for Inhibitors of MBNL1-poly(CUG) RNA binding; TR-FRET MBNL1-His/biotin-(CUG)12 binding, 665/545 ratio; Muscleblind-like protein 1 (Homo sapiens), Q9NR56; Potency, µM (highest dose often 57.5 µM), hits mostly inhibitors; actives 0.036% (n = 280,000); active means well fitted inhibition curve with a large enough effect in the signal ratio, with a control signal flat, not every such curve was filed as active; inconclusive means small, poorly fitted or top-dose-only effect, or effect the other way, or a change in a side signal; inactive means no such curve, though single readings can be large or run the other way; the % refers to the signal ratio
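Compounds (final 92 nM to 58 uM) are added to His-tagged MBNL1 and biotin-(CUG)12, then terbium anti-His antibody and streptavidin-XL665 (5 nM final). After 60 min at room temperature, the 665/545 nm ratio is read.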
D3 antag – qHTS of D3 Dopamine Receptor Antagonist: qHTS; D3R cells, DiscoveRx beta-arrestin luminescence, antagonist mode; active compounds read low; AID 652054, 2013; max response, negative = inhibition, %; D(3) dopamine receptor (Homo sapiens), P35462; actives 2.5% (n = 360,000); in the data active means max response below about -50%; inconclusive means no clear call, values can overlap the other calls
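Cells expressing the human receptor were seeded at 1500 cells/well, incubated overnight at 37 degrees C in 5% CO2, then exposed to library compounds with dopamine controls for 90 minutes at 37 degrees C before luminescent detection.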
DRD3 agonist – qHTS of D3 Dopamine Receptor Agonist: qHTS. D3R DiscoveRx beta-arrestin cells, luminescence, 90 min. max activation, %. actives 0.58% (n = 410,000); in the data active means max activation above about 30%
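Agonist-mode cell screen: cells plated at 1500/well and incubated overnight at 37 °C, then exposed to library compounds for 90 min at 37 °C. Detection reagent was added for 30–60 min at room temperature, and luminescence was read.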
CBFb RUNX1 block – qHTS Assay for Compounds Blocking the Interaction Between CBF-beta and RUNX1 for the Treatment of Acute Myeloid Leukemia; Runt-related transcription factor 1 (Homo sapiens) + Core-binding factor subunit beta …; AlphaScreen CBFb-His/RUNX1-biotin binding, biochemical; Potency, µM (top dose mostly 59.8 µM), hits mostly inhibitors; 230,000 tested, under 10 active
Target sequence (Q01196 whole entry, looked up): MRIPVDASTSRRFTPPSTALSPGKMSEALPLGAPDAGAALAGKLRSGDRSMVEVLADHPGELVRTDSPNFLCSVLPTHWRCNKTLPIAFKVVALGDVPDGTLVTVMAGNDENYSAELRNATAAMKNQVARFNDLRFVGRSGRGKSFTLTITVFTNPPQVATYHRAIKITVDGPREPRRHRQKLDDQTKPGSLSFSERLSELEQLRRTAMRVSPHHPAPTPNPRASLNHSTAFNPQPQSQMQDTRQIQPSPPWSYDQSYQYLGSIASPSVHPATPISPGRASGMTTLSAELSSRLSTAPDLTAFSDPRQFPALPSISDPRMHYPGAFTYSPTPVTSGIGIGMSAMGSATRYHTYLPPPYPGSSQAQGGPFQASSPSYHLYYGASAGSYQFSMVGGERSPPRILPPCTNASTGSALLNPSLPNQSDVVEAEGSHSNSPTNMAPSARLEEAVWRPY
Target sequence (Q13951 whole entry, looked up): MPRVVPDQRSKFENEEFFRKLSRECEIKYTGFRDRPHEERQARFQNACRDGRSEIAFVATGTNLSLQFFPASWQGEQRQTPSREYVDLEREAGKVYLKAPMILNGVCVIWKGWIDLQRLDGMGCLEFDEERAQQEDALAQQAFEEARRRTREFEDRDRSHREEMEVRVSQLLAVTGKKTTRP
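AlphaScreen proximity signal reports loss of binding between His-tagged CBF-beta and biotin-labelled RUNX1, each at 30 nM. Proteins are pre-associated for 20 minutes, compounds added for 15 minutes, then beads for 90 minutes, all at ambient temperature.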
PTHR1 agonist – qHTS for PTHR1 Agonists: Primary Screen; Parathyroid hormone/parathyroid hormone-related peptide receptor (Homo sapiens), Q03431; HEK293 GP2 PTHR1 cells, GloSensor cAMP luminescence, 1 h; Potency, µM (top dose mostly 115 µM), hits mostly activators; actives 0.075% (n = 410,000); further: nearly all actives have a fitted effect of over 55% in size
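HEK-293-derived GP2 cells expressing PTHR1 and a GloSensor cAMP reporter, 3,000/well, plated overnight, given luciferin plus IBMX (each 0.5 mM as added) for 1 h at 37 °C, then compound for 1 h at 37 °C. Luminescence was read after 15 min at room temperature.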
Of the large screens only hits and unclear results are named; the others gave an inactive call. Unless noted, the call rests on the fitted dose curve; in most records, active means well fitted curve in the direction sought with a large enough effect; inconclusive means small, poorly fitted or top-dose-only effect, or another doubt; inactive means no such curve, though single readings can be large; an effect the other way counts as inactive or inconclusive.

CN1CCN(CCCC(=O)c2ccc(F)cc2)CC1	D3 antag -60
O=C(NCCN1CCCCC1)Nc1ccccc1	none
CCCS(=O)(=O)c1nc(S(=O)(=O)c2ccc(C)cc2)c(N2CCCCC2)s1	none (no result: MBNL1 CUG block, CBFb RUNX1 block)
S=C(Nc1ccccc1)N1CCC(Cc2ccccc2)CC1	none (no result: CBFb RUNX1 block)
COc1ccc(N2CCN(C(=O)c3ccc(CS(=O)c4cccc(Cl)c4)o3)CC2)cc1 (stereo not drawn)	none (no result: MBNL1 CUG block, CBFb RUNX1 block)
CCc1nc2ccc(C(=O)Nc3cc(-c4ccccc4)ccc3OC)cn2c1N(C=O)CCC(C)C	DRD3 agonist 69 (no result: Integrin act MD, MBNL1 CUG block, CBFb RUNX1 block)
CC(O)CNCCOc1ccccc1-c1ccccc1 (stereo not drawn)	D3 antag -80.0
CCOC(=O)c1[nH]ncc1CN1CCCC(C(=O)c2cc(Cl)ccc2OC)C1 (stereo not drawn)	D3 antag -102
CCOC(=O)c1[nH]ncc1CN1CCCC(C(=O)c2ccc(OC)c(OC)c2)C1 (stereo not drawn)	none
CN(C)c1ccc(NC(=O)CSC2=Nc3ccccc3C3=NC(CC(=O)NCc4ccc5c(c4)OCO5)C(=O)N23)cc1 (stereo not drawn)	PTHR1 agonist inconclusive (no result: Integrin act MD, MBNL1 CUG block, D3 antag, CBFb RUNX1 block)
Cc1cc(S(=O)(=O)NCc2ccc(N3CCN(C)CC3)cc2)c(C)s1	D3 antag -62.6
N#Cc1ccc(OCCN2CCc3ccccc3C2)cc1	D3 antag -78.8, PTHR1 agonist inconclusive (no result: MBNL1 CUG block, CBFb RUNX1 block)
C=CCN1CCN(C(=O)c2cc3c(s2)CCC(CC)C3)CC1 (stereo not drawn)	D3 antag -91.0 (no result: CBFb RUNX1 block)
O=C(CNC(=O)c1nc[nH]c1C(=O)N1CCc2ccccc2C1)OCc1ccccc1	DRD3 agonist 40 (no result: CBFb RUNX1 block)
CN1CCN(c2nc(-c3ccco3)cc(C(F)(F)F)n2)CC1	D3 antag -92.0
Cc1cc(C)c2ccc(C(=O)O)nc2c1O	D3 antag -63, CBFb RUNX1 block inconclusive
NC(=O)C1(N2CCCCC2)CCN(CCCC(=O)c2ccc(F)cc2)CC1	none (no result: Integrin act MD, MBNL1 CUG block, D3 antag, PTHR1 agonist)
CCN(CC)CCN(C(=O)c1ccc2c(c1)OCCO2)c1nc2c(Cl)cccc2s1	D3 antag -63 (no result: CBFb RUNX1 block)
CC(C)CC(=O)OC(C)(C)[C@@H]1Cc2c(ccc3ccc(=O)oc23)O1	none (no result: MBNL1 CUG block, CBFb RUNX1 block)
Cc1cnc(CN(C)C(=O)c2ccc3oc(Cc4ccc(Cl)cc4)nc3c2)[nH]1	D3 antag -57 (no result: CBFb RUNX1 block)
COc1ccc(OC)c(NC(=O)c2c(NCc3ccc(C)o3)sc3c2CCC(C)C3)c1 (stereo not drawn)	none (no result: Integrin act MD, MBNL1 CUG block, D3 antag, CBFb RUNX1 block)
Cc1ccc2[nH]cc(C(=O)CN3CCN(c4ccccn4)CC3)c2c1	none
Cc1cc(C(=O)Nc2ccc(N3CCOCC3)c3nonc23)ccc1[N+](=O)[O-]	none (no result: CBFb RUNX1 block)
COc1ccc(C2=Nc3ccc(Br)cc3C(c3ccccc3)N2CC(=O)NN)cc1 (stereo not drawn)	D3 antag -93
O=S(=O)(Nc1nc2ccccc2[nH]1)c1ccc(Cl)cc1	none
Clc1ccccc1N1CCN(Cc2c[nH]c3ccccc23)CC1	D3 antag -78 (no result: MBNL1 CUG block, CBFb RUNX1 block)
CN1C(C(=O)c2ccccc2)=C(NC(=O)c2ccc(F)cc2)c2ccccc2S1(=O)=O	none (no result: Integrin act MD, MBNL1 CUG block, D3 antag, CBFb RUNX1 block)
Cn1c(CNc2nc3ccccc3n2C)nc2ccccc21	D3 antag -70
COc1ccc(CNC(=O)CCc2nnc3n(CC(C)C)c(=O)c4ccccc4n23)cc1	none (no result: Integrin act MD, MBNL1 CUG block, D3 antag, CBFb RUNX1 block)
CC1(C)c2ccccc2N2CC(=O)N[C@@]21/C=C/C=C/c1ccccc1	none
CCOC(=O)CSc1nsc(SCC(=O)OCC)c1C#N	none
COc1ccc(CNc2nc3ccccc3n2C(C)C)cc1	none (no result: CBFb RUNX1 block)
CCCCN1CCNC[C@H]1Cc1ccc(O)cc1	D3 antag -92.1 (no result: MBNL1 CUG block, CBFb RUNX1 block)
Cc1ccn(CC(=O)N2CCCC(N3CCN(c4cccc(C(F)(F)F)c4)CC3)C2)n1 (stereo not drawn)	none (no result: MBNL1 CUG block, CBFb RUNX1 block)
CC1=C(C(=O)OC2CCCC(C)C2)C(c2ccccc2)NC(=O)N1 (stereo not drawn)	none (no result: CBFb RUNX1 block)
CCc1nc2ccc(C(=O)Nc3cc(-c4ccccc4)ccc3OC)cn2c1N(CCN(C)C)CC1CC1	D3 antag -69 (no result: Integrin act MD, MBNL1 CUG block, CBFb RUNX1 block)
O=C(CNC(=O)c1ccc(Cl)cc1)NC1CCCCC1	D3 antag -59 (no result: CBFb RUNX1 block)
CCc1nc2ccc(C(=O)NCc3ccc4c(c3)OCO4)cn2c1N(CC)Cc1cccc(Br)c1	none (no result: Integrin act MD, MBNL1 CUG block, CBFb RUNX1 block)
Cc1cccc(NC(=O)c2nc[nH]c2C(=O)N[C@@H](Cc2ccccc2)C(=O)OC(C)(C)C)c1	none
C[C@@H](O)[C@H]1C(=O)N2C(C(=O)[O-])=C(SC3Cn4cnc[n+]4C3)[C@H](C)[C@H]12 (stereo partly drawn)	none (no result: Integrin act MD, MBNL1 CUG block, D3 antag, CBFb RUNX1 block, PTHR1 agonist)

Compound activity (PubChem BioAssay)
